Screening data as filed in PubChem.
ST2 IL33 inh – inhibitors of human ST2 (IL1RL1) binding to IL-33; AlphaLISA ST2-Fc/biotin-IL-33 interaction, 1 h; inhibition, % for hits at 17 µM; 2.3% of 78,000 active; AID 1259354; in the data active means inhibition above about 30%
Target sequence (Q01638 whole entry, looked up): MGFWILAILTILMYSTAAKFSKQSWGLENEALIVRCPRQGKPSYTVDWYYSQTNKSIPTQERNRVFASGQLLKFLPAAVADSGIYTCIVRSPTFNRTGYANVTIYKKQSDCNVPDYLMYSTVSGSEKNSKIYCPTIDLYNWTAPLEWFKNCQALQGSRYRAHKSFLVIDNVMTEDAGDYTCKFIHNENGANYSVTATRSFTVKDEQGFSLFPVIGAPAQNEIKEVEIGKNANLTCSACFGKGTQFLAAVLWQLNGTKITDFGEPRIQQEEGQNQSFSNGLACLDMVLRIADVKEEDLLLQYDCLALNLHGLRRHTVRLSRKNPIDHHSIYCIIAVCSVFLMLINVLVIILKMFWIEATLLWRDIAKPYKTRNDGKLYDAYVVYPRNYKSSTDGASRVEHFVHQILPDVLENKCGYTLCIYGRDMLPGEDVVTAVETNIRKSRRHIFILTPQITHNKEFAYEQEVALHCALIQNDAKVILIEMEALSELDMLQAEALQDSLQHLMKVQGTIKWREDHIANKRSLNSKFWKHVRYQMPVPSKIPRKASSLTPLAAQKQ
Active calls of the source: *; i = inactive. The full list was thinned out, with hits kept by preference.

SMILES	ST2 IL33 inh
Cc1ccc2nc(-c3ccco3)c(Nc3ccccc3)n2c1	i
CC(C)c1nccn1S(=O)(=O)c1ccc(I)cc1	i
CC1(C)OC(=O)C(=Cc2ccc(I)o2)C(=O)O1	93.0%*
C=CCN1C(=O)CSc2ccc(C(=O)NCCc3ccc(Cl)cc3)cc21	i
CCN1CCc2c(sc(NC(=O)c3ccc(C)c(C)c3)c2C(=O)OC)C1	i
COc1ccc2nc3oc(C(=O)Nc4ccc(OC)c(Cl)c4)cc3cc2c1	37.0%*
O=[N+]([O-])c1ccc(Cl)c(N=Cc2ccc(Br)c([N+](=O)[O-])c2)c1	i
N#Cc1ccc(/C=c2\sc3nc4ccccc4n3c2=O)cc1	i
CCOC(=O)Cn1c(=O)oc2cc(Cl)ccc21	i
CN(C)c1ccc(Nc2c([N+](=O)[O-])cc([N+](=O)[O-])c3cccnc23)cc1	95.0%*
COc1cc(NC(=O)c2cc3cc4ccc(Cl)cc4nc3o2)cc(OC)c1OC	i
CCCCNC(=O)c1sc2ccccc2c1Cl	i
CCCNC(=O)C1(O)c2cc(Br)ccc2NC(=O)N1c1ccc(OC)cc1OC (stereo not given)	i
CCOC(=O)C1CCCN(C(=O)CSc2cc(=O)n(C)c3ccccc23)C1 (stereo not given)	i
O=C(Nc1ccc(O)c(-c2nc3ccccc3o2)c1)c1cccc(Cl)c1Cl	i
CC1=NN(c2ccc(Br)cc2)C(=O)/C1=C/c1cccs1	39.0%*
O=C(O)/C(=C/c1ccc2c(c1)OCO2)NC(=O)c1ccc(Br)cc1	i
CC(C)N1C(=O)[C@@H]2CN(C(=O)C3CCCC3)CCN2C1=O	i
Cc1ccc(S(=O)(=O)NCc2nc3cccnc3n2Cc2ccc(F)cc2)cc1C	i
Cc1ccc(S(=O)(=O)N2CCOCC2)cc1-c1nnc2c3ccccc3c(C)nn12	i
COc1ccc2cc(C(N)=O)c(=Nc3ccc(C)cc3)oc2c1	i
CCC(NC(=O)c1oc2ccc(C)cc2c1C)c1ccncc1 (stereo not given)	i
CC(C)C(NS(=O)(=O)c1cccs1)C(=O)NC1CCCCC1 (stereo not given)	i
O=C1CCC(=O)N1C1c2ccccc2Oc2ccccc21	i
O=C(CN1C(=O)c2ccccc2S1(=O)=O)Nc1ccc(Br)cc1	i
SMILES	ST2 IL33 inh
COCCCNC(=O)CSc1nc(-c2ccc3c(c2)OCO3)nc2cc(=O)[nH]n12	i
CCCCNC(=O)C1CCC(Cn2c(=O)c3sccc3n(CC(=O)NC3CCCC3)c2=O)CC1 (stereo not given)	i
COc1ccc(OCCn2c(=N)n(CC(C)C)c3ccccc32)cc1	i
CC(C)n1cnnc1CCNC(=O)CC1CCc2ccccc21 (stereo not given)	i
CC(=O)Nc1ccc(/C=C/c2ccccc2)cn1	i
Cc1ccccc1NC(=O)CCC(=O)Nc1ccccc1C	i
COc1ccc(S(=O)(=O)Nc2ccccc2C)cc1	i
O=[N+]([O-])c1cccc(C(=Nc2ccccc2)NO)c1	i
CC(=O)Nc1cccc(-c2ccc(NC(=O)CN)c(F)c2)c1	i
CS(=O)(=O)c1ccc(-c2nccn2CCn2ccnc2)cc1	i
CN(C)CCNC(=O)C[C@@H]1CCNC[C@@H]1Cc1cc(CC2CCCCC2)on1	i
C/C(=C\c1ccc(-c2ccc(Cl)c(C(=O)O)c2)o1)[N+](=O)[O-]	32.0%*
c1ccc(C2CCCN(Cc3nc(-c4cnccn4)no3)CC2)cc1 (stereo not given)	i
O=C1CSc2ccccc2N1Cc1ccc(F)cc1Cl	i
C=CCN1C(=O)S/C(=C/c2ccc(N3CCCC3)o2)C1=O	44.0%*
CC(Nc1nc2nonc2nc1N1CCCC1)c1ccccc1 (stereo not given)	i
CCc1ccc(S(=O)(=O)N=C2C=C(Nc3ccccc3OC)C(=O)c3ccccc32)cc1	95.0%*
Cc1ccc(Nc2cc(C)nc(Nc3ccc(NC(=O)Cc4ccccc4)cc3)n2)cc1	i
CC(=O)N[C@H]1CCN(C(=O)C[C@@H]2[C@H](O)CCC3[C@]4(C)CO[C@@H](COc5ccccc5)O[C@@H]4CC[C@]32C)C1 (stereo not given in full)	i
COc1cc(C(=O)Nc2ccc3c(c2)OCO3)cc(OC)c1OC	i
COc1ccccc1Cn1c(CNS(=O)(=O)c2ccc(C)cc2)nc2cccnc21	i
CC(C)CC(O)CNC(C)(C)C (stereo not given)	i
CCCn1cc(CNC(C)c2cnc(-c3ccncc3)nc2C)c(C)n1 (stereo not given)	i
Cc1cc(C)cc(NC(=O)CSc2nc3c(c(=O)n2-c2ccc(Cl)cc2)SCC3)c1	i
CCOC1=CC(c2ccc(F)cc2)Oc2ccccc21 (stereo not given)	i
SMILES	ST2 IL33 inh
COc1ccc(CNC(=O)C[C@@H]2C[C@@H](C(C)C)[C@H](CNS(=O)(=O)c3cccs3)C=C2C)cc1	i
COc1ccccc1NC1=CC(=NS(=O)(=O)c2ccccc2)c2ccccc2C1=O	95.0%*
O=C(c1ccccc1)N(c1ccc(Br)cc1)C1C=CS(=O)(=O)C1 (stereo not given)	i
Nc1nonc1/C(=N\O)N1CCN(c2ccc(Cl)cc2[N+](=O)[O-])CC1	i
CCCN(CCC)CCCNC(=O)c1cc2cc3ccc(Cl)cc3nc2o1	i
O=C(CCS(=O)(=O)c1cccc2nonc12)NC1CCCC1	i
Cc1ccnc(NC(c2ccc(N(C)C)cc2)c2ccc3cccnc3c2O)c1 (stereo not given)	32.0%*
O=C(Nc1nc(-c2ccc(Cl)cc2)cs1)c1cccs1	i
CCN1CCc2c(sc(NC(=O)COc3ccccc3)c2C(=O)OC)C1	i
COc1ccc(CC2SC(=Nc3ccccc3)NC2=O)cc1 (stereo not given)	31.0%*
CCC(C)NC(=O)c1cc(-c2ccco2)on1 (stereo not given)	i
Cc1ccc(S(=O)(=O)CC(Cn2nc(Cl)nc2Cl)n2nc(Cl)nc2Cl)cc1 (stereo not given)	i
Cc1cccc(N2CCN(C(=O)c3ccccc3I)CC2)c1C	i
O=C1[C@@H]2C3c4ccccc4C(Br)(c4ccccc43)[C@@H]2C(=O)N1c1ccc([N+](=O)[O-])cc1	34.0%*
Cc1ccc(S(=O)(=O)N=C2C=C(Nc3cccc(C)c3)C(=O)c3ccccc32)cc1	84.0%*
CCOC(=O)CC1CCCCN1Cc1nc(Cc2ccccc2F)no1 (stereo not given)	i
Cc1cccc(NC(c2cccc(F)c2)c2ccc3cccnc3c2O)n1 (stereo not given)	i
NC(=O)c1ccc(NC(=O)CCSc2ccc(Cl)cc2)cc1	i
O=[N+]([O-])c1cccc(-c2noc([C@@H]3C[C@@H](O)CN3Cc3ccccc3)n2)c1	i
Cc1nc(S(=O)(=O)c2ccccc2)c(N(C)C)o1	i
Nc1n[nH]c(-c2cccc([N+](=O)[O-])c2)n1	i
O=C1CC(NCc2cccc3c2OCO3)CN1CCCc1ccccc1 (stereo not given)	i
CC1CC(=O)C2=C(C1)OC(N)=C(C#N)C2c1ccc(Br)s1 (stereo not given)	i
COc1cc2c(cc1OC)C(c1ccc(Cl)cc1)OC1=C2C(=O)c2ccccc21 (stereo not given)	47.0%*
Cc1ccc2nc(N=S(=O)(O)c3ccc(Cl)cc3)c(Cl)nc2c1	i
CCc1ccccc1NC(=O)C1CCN(C(=O)c2ccccc2)CC1	i
O=C(NCC1CCCCO1)c1ccc2oc(CCCc3ccccc3)nc2c1 (stereo not given)	i
N#C/C(=C\c1ccc(Br)o1)c1nc(-c2ccc(Cl)cc2)cs1	31.0%*
